Assay results as given in PubChem BioAssay (Tox21).
Results filed as inconclusive are left out. Activity calls are given as the source filed them. Unless noted, calls come from the whole dose curve; as a rule, active = well fitted curve in the direction sought with a large enough effect in the repeat runs; inconclusive = weak or mixed curves; inactive = no such curve, though single readings can be large; an effect the other way counts as inactive or inconclusive.

How the values were obtained:
[1] = qHTS assay for small molecules that induce genotoxicity in human embryonic kidney cells expressing luciferase-tagged ATAD5 (AID 651632); note: nearly all actives have a fitted effect of over 15% in size
How it was run: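 Luminescence read-out: after 16 hr compound exposure at 37C, ATAD5-luciferase HEK293T cells received Amplite, 30 min RT, then CCD imaging. A rise in signal marks genotoxic stress.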

[2] = qHTS assay for small molecule agonists of the p53 signaling pathway - cell viability (AID 651633; calls by dose curve; note: series mostly up to about 83 µM; nearly all actives have a fitted effect of over 30% in size)
How it was run: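 p53RE-bla cells were treated with compound for 16 hours at 37 C. Cytotoxicity was then measured as CellTiter-Glo luminescence after 30 min at room temperature.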

[3] = qHTS assay for small molecules that induce genotoxicity in human embryonic kidney cells expressing luciferase-tagged ATAD5 - cell viability (AID 651634; calls by dose curve; note: nearly all actives have a fitted effect of over 25% in size)
How it was run: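 HEK293T ATAD5-luc cells, 2,000/well; compound 15.5 hr, 37C/5% CO2; CellTiter-Fluor 30 min, 37C; fluorescence read.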

[4] = qHTS assay for small molecule disruptors of the mitochondrial membrane potential - cell viability (AID 720634; calls by dose curve;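 note: human HepG2 liver cancer cells; series mostly up to about 83 µM; nearly all actives have a fitted effect of over 20% in size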)
How it was run: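 Luminescence from CellTiter-Glo (ATP content) gave viability in HepG2 cells, read in the same wells as the MMP dye assay after 1 hr compound exposure at 37 C.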

[5] = qHTS assay for small molecule disruptors of the mitochondrial membrane potential (AID 720635)
How it was run: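 HepG2 cells exposed to compound 1 hr at 37C, then Mito-MPS dye 30 min. Ratio read of aggregate (540/590 nm) versus monomer (490/535 nm) fluorescence.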

[6] = qHTS assay to test for compound auto fluorescence at 590 nm (red) in HepG2 cells (AID 720674)
How it was run: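 Fluorescence at 590 nm emission following 540 nm excitation was recorded from HepG2 wells one hour after compound transfer, with DMSO-only wells as vehicle and Rose Bengal sodium equivalency as the scale.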

[7] = qHTS assay to test for compound auto fluorescence at 535 nm (green) in HepG2 cells (AID 720675)
[8] = qHTS assay to test for compound auto fluorescence at 460 nm (blue) in HEK293 cells (AID 720678)
How it was run: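 HEK293 cells (2,000 per well, medium with 10% dialyzed FBS) attached for 4-5 hr at 37C, then received compound and stood overnight at 37C, 5% CO2. Blue fluorescence was read at Ex/Em 405/460 nm and expressed relative to triamterene.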

[9] = qHTS assay to test for compound auto fluorescence at 590 nm (red) in HEK293 cells (AID 720679)
How it was run: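 HEK293 cells (2,000/well, medium with 10% dialyzed FBS) attached for 4-5 hr at 37C, received 23 nL compound and were incubated overnight at 37C, 5% CO2. Red fluorescence was then read at 540/590nm Ex/Em, referenced to Rose Bengal sodium.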

[10] = qHTS assay for small molecule agonists of the p53 signaling pathway (AID 651631; calls by dose curve; note: nearly all actives have a fitted effect of over 15% in size)
How it was run: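 Readout was fluorescence from the LiveBLAzer FRET substrate, applied for 2 h at room temperature after 16 h compound exposure at 37 °C. Cells were the p53RE-bla HCT-116 line, with beta-lactamase driven by p53 response elements.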
% is set by controls: 0 for no effect and ±100 for the full control effect.

CCCCC(CC)COCCO (stereo not given)
inactive: Potency [1] | outcome [2] | Potency [3] | outcome [4] | Potency [5] | outcome [6] | outcome [7] | outcome [8] | outcome [9]

CC(C)CCCCOC(=O)c1ccccc1C(=O)OCCCCC(C)C
inactive: Potency [1] | outcome [2] | Potency [3] | Potency [5] | outcome [6] | outcome [7] | outcome [8] | outcome [9]

O=S(=O)(O)c1cc(O)c2ccc(Nc3ccccc3)cc2c1
inactive: Potency [1] | outcome [2] | Potency [3] | outcome [4] | outcome [6] | outcome [7] | outcome [8] | outcome [9]

On1nnc2ccccc21
inactive: outcome [10] | outcome [4] | Potency [5] | outcome [6] | outcome [7] | outcome [8] | outcome [9]

COc1ccc2c(c1OC)C(=O)O[C@@H]2[C@H]1c2c(cc3c(c2OC)OCO3)CCN1C
inactive: Potency [1] | outcome [2] | outcome [4] | Potency [5] | outcome [6] | outcome [7] | outcome [8] | outcome [9]

O=C1c2cccc3c2[C@H](CCC3)CN1[C@@H]1CN2CCC1CC2
inactive: Potency [1] | outcome [2] | outcome [4] | Potency [5] | outcome [6] | outcome [7] | outcome [8] | outcome [9]

COc1nccnc1NS(=O)(=O)c1ccc(N)cc1
inactive: Potency [1] | outcome [2] | Potency [3] | outcome [4] | outcome [6] | outcome [7] | outcome [8] | outcome [9]

COc1ccc(OC)c(Cl)c1
inactive: Potency [1] | outcome [2] | Potency [3] | outcome [4] | outcome [6] | outcome [7] | outcome [8] | outcome [9]

COC(=O)CCc1ccc(OCC(O)CNC(C)C)cc1 (stereo not given)
inactive: Potency [1] | outcome [2] | Potency [3] | outcome [4] | Potency [5] | outcome [6] | outcome [7] | outcome [8] | outcome [9]

OCCC(F)(F)C(F)(F)C(F)(F)C(F)(F)C(F)(F)C(F)(F)C(F)(F)C(F)(F)F
inactive: Potency [1] | outcome [2] | Potency [3] | outcome [4] | outcome [6] | outcome [7] | outcome [8] | outcome [9]

CC(CN)CC(C)(C)CCN (stereo not given)
inactive: Potency [1] | outcome [2] | Potency [3] | outcome [4] | Potency [5] | outcome [6] | outcome [7] | outcome [8] | outcome [9]

CCCOC(=O)C(C)O (stereo not given)
inactive: outcome [10] | Potency [3] | outcome [4] | outcome [6] | outcome [7] | outcome [8] | outcome [9]

COc1ccc2c(c1)C(=O)N(CCc1ccc(S(=O)(=O)NC(=O)NC3CCCCC3)cc1)C(=O)C2(C)C
inactive: Potency [1] | outcome [2] | Potency [3] | outcome [4] | fluorescence, relative to Rose Bengal [6] 0.0268% [at 18.6 µM] | fluorescence, % of fluorescein control [7] -0.152% [at 18.6 µM] | fluorescence, % of triamterene [8] 0.056% [at 18.6 µM] | fluorescence, % of fluorescent control [9] -0.014% [at 18.6 µM]

CCN(C)C(=O)Oc1cccc([C@H](C)N(C)C)c1
inactive: Potency [1] | outcome [2] | Potency [3] | outcome [4] | outcome [6] | outcome [7] | outcome [8] | outcome [9]

CCC(CC)CO
inactive: Potency [1] | outcome [2] | Potency [3] | outcome [4] | Potency [5] | outcome [6] | outcome [7] | outcome [8] | outcome [9]

OC[C@H](Cc1cccc(O)c1)[C@H](CO)Cc1cccc(O)c1
inactive: Potency [1] | outcome [2] | Potency [3] | outcome [4] | outcome [6] | outcome [7] | outcome [8] | outcome [9]

O=Cc1ccc(Cl)c(Cl)c1
inactive: Potency [1] | outcome [2] | Potency [3] | outcome [4] | outcome [6] | outcome [7] | outcome [8] | outcome [9]

CN(C)c1ccc(C=O)cc1
inactive: Potency [1] | outcome [2] | Potency [3] | outcome [4] | outcome [6] | outcome [7] | outcome [8] | outcome [9]

CC[C@H](C)C(=O)O[C@H]1C[C@H](O)C=C2C=C[C@H](C)[C@H](CC[C@@H](O)C[C@@H](O)CC(=O)O)[C@H]21
inactive: Potency [1] | outcome [2] | Potency [3] | outcome [4] | outcome [6] | outcome [7] | outcome [8] | outcome [9]

O=C(O)CCSSCCC(=O)O
inactive: Potency [1] | outcome [2] | Potency [3] | outcome [4] | outcome [6] | outcome [7] | outcome [8] | outcome [9]

C[C@H](CCC(=O)O)[C@H]1CC[C@H]2[C@@H]3C(=O)C[C@@H]4CC(=O)CC[C@]4(C)[C@H]3CC(=O)[C@]12C
inactive: Potency [1] | outcome [2] | Potency [3] | outcome [4] | outcome [6] | outcome [7] | outcome [8] | outcome [9]
